# Screening data: PubChem BioAssay, National Center for Advancing Translational Sciences (NCATS)
# WRN inhibitor – WRN helicase (human) inhibition | Q14191 | WRN helicase unwinding, fluorescent forked duplex, kinetic | Potency, µM (highest dose often 114 µM), for inactives: top-dose activity change, negative = inhibition, most hits filed as inhibitors | hit rate 0.46% among 360,000; note: potency is the fitted concentration of half-maximal effect; % is set by controls: 0 for no effect and ±100 for the full control effect; nearly all actives have a fitted effect of over 55% in size
# Target sequence (Q14191 whole entry, looked up): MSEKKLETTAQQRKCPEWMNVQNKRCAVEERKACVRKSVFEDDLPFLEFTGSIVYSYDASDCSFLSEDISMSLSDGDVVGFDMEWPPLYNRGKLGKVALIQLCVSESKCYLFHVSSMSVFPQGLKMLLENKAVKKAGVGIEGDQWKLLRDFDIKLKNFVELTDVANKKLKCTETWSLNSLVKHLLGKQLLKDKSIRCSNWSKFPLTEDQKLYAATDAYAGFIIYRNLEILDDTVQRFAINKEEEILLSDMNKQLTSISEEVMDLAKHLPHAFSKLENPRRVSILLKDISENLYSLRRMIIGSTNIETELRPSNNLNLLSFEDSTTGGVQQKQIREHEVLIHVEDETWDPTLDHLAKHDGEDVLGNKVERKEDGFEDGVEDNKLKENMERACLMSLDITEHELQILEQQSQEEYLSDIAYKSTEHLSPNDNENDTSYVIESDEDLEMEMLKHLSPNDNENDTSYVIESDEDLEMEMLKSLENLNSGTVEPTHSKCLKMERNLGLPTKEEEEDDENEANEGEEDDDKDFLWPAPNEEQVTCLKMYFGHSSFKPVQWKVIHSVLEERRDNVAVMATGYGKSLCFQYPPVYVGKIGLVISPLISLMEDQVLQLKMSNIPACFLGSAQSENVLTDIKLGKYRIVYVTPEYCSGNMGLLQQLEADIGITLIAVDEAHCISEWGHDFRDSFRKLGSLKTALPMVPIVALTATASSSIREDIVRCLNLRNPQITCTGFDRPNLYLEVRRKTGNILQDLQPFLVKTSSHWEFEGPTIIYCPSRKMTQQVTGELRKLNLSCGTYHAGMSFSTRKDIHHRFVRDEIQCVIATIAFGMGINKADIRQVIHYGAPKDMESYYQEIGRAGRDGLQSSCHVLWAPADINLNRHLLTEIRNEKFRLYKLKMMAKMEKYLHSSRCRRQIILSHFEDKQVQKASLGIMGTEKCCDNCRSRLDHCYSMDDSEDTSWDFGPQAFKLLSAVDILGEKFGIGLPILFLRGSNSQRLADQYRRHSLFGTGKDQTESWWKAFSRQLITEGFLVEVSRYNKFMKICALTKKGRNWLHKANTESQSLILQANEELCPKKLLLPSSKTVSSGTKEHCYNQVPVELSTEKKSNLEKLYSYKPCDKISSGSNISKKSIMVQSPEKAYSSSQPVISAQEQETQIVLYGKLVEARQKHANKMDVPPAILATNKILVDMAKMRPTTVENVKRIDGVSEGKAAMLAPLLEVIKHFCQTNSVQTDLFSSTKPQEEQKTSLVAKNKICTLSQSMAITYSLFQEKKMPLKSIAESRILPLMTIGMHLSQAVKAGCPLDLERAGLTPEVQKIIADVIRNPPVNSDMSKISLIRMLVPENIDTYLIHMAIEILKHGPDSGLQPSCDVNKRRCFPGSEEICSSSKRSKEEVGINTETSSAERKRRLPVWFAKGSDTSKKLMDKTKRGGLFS
#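 Kinetic red-fluorescence monitoring (525/598 nm) tracks WRN helicase activity after 100 nM fluorophore-quencher forked duplex and 2 mM ATP are added to 20 nM enzyme pretreated 15 min at room temperature with compound.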
# VDR inh – inhibitors of human vitamin D receptor | AID 504847 | Potency, µM, inactives show max response, negative = inhibition, usual class: inhibitors | VDR-SRC2-3 peptide fluorescence polarization, 2 h | P11473 | hit rate 0.93% among 400,000; note: potency is the fitted concentration of half-maximal effect; % is set by controls: 0 for no effect and ±100 for the full control effect
#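 Signal is fluorescence polarization, reporting how far test compounds block the interaction of VDR with the SRC2-3 coregulator peptide after a 2 h room-temperature incubation.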
# PLK1 PBD inh – blocks phosphopeptide binding to human PLK1 polo-box domain | P53350 | Plk1 PBD binding of FITC phosphopeptide, fluorescence polarization | Potency, µM, inactives show max response, negative = inhibition, actives largely listed as inhibitors | hit rate 2.8% among 360,000 | AID 720504; note: potency is the fitted concentration of half-maximal effect; series mostly up to about 57 µM; % is set by controls: 0 for no effect and ±100 for the full control effect; nearly all actives have a fitted effect of over 65% in size
# TCR activator – T cell receptor activation; primary human leukocytes, anti-CD3, IL-2 HTRF, 48 h; Potency, µM (series often up to 9.22 µM), for inactives: at the highest dose activation of IL-2 secretion, hits mostly activators; 330,000 tested, under 10 active; AID 504894; note: % of control where 0% means no effect
#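 48 hr co-incubation of compounds, a-CD3 beads and primary human leukocytes; IL-2 quantified homogeneously by HTRF with anti-IL-2 K and d2 conjugates.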
# PI5P4Ka inh – PI5P4K alpha (human) kinase inhibition. PI5P4Kalpha enzyme, ADP-Glo luminescence, 60 min; stronger effect = lower value. hit rate 1.2% among 330,000. max response, %. P48426; active = max response of -50% or lower; inconclusive = between -30% and -50%; inactive = -30% or higher; note: value at the top dose of about 77 µM; % is set by controls: 0 for no effect and ±100 for the full control effect
#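 Human PI5P4Kalpha with substrate in 0.038 M HEPES pH 7.4, 0.28 mM EGTA, 0.1% CHAPS, 5% DMSO; reaction started with 5 microM ATP (final), 60 min at room temperature. ADP formed read by ADP-Glo luminescence.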
# FEN1 inhibitor – human FEN1 inhibition; Recombinant FEN1 flap cleavage, fluorescence, 15 min; Potency, µM (highest dose often 114 µM), without a hit: at the highest dose activity change, negative = inhibition, actives largely listed as inhibitors; hit rate 0.35% among 390,000; note: potency is the fitted concentration of half-maximal effect; % is set by controls: 0 for no effect and ±100 for the full control effect; nearly all actives have a fitted effect of over 65% in size
#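 Recombinant FEN1 (10 nM) was preincubated with pin-transferred compounds for 15 min at room temperature, then flap DNA substrate (50 nM final) was added. Plates were read at 0 and 15 min, and normalized concentration–response data were fitted to a four-parameter Hill equation.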
# The depositor's hits bear a star; ? = inconclusive; · = no result shown; ! = a repeat was not active; [ ] = dose if it differs, or a comment. This is a sample that favours compounds with a hit; in the whole collection about 3.7% have one here. Unless noted, calls come from the whole dose curve; as a rule, active = well fitted curve in the direction sought with a large enough effect; inconclusive = small, poorly fitted or top-dose-only effect, or another doubt; inactive = no such curve, though single readings can be large; an effect the other way counts as inactive or inconclusive.
SMILES,WRN inhibitor,VDR inh,PLK1 PBD inh,TCR activator,PI5P4Ka inh,FEN1 inhibitor
Cn1c(O)c(/C=C2\N=c3ccccc3=C2CCNC(=S)NC2CC2)c(=O)n(C)c1=O,-4%,71µM*,0.95µM*,-3%,3,2%
O=C1NC(=O)C(=Cc2ccc(N3CCOCC3)o2)C(=O)N1,-7%,3%,85%,6%,0,-6%
Cc1ccc(N2C(=O)/C(=C/c3ccc(CN(CCC#N)S(C)(=O)=O)o3)C(=O)NC2=S)cc1,50µM*,?,6µM*,-3%,-71*,35µM*
C=C(C)C(=O)CP(=O)(OCC)OCC,·,-7%,·,·,·,·
c1ccc(N2CCCC3(CCNCC3)C2)nc1,·,50µM*,·,·,·,·
CCCCCN1C(=O)c2ccccc2[C@@]2(C(=O)OCC)Cc3cc(OC)ccc3[C@@H]12,-5%,·,5.3µM*,·,4,·
CCC1(C)CC(C(N)=S)CCO1 (centres undefined),?,20µM*,2.1µM*,4%,-8,-1%
NC(=S)c1cn(C2OC(CO)C(O)C2O)c2ncnc(N)c12 (centres undefined),2%,?,27µM*,-2%,?,24%
Cn1c(O)c(/C=N/c2ncccn2)c(=O)n(C)c1=O,-17%,-21%,2%,-5%,3,0%
C[N+](C)(C)CC#CCOC(=O)Nc1cccc(Cl)c1,-1%,50µM*!,-13%,4%,-3,1%[57.1 µM]
COc1ccc(CN2C(=O)CC(=O)NC2=S)cc1,-15%,14%,-17%,-6%,?,-8%
O=c1cccc2n1CC1CC2CN2CCCCC12 (centres undefined),·,2%,·,·,·,·
CN1CCCCC1Cn1cc(C(=O)c2cc([N+](=O)[O-])ccc2I)c2ccccc21 (centres undefined),·,-12%,·,·,·,·
C=C1[C@@H](O)C2C=CC[C@H](C)C(=O)[C@@](C)(O)C=C[C@@H](OC(C)=O)[C@@]23C(=O)N[C@H](Cc2ccccc2)[C@@H]3[C@@H]1C (some centres undefined),·,1%,·,·,·,·
CC/C(=N\Nc1ccccc1)c1c(O)n(C)c(=O)n(C)c1=O,-8%,-4%,-5%,-2%[46.1 µM],-5,-8%
O=C(O)c1ccc(-n2c(O)c(/C=C3\C=Nc4ccccc43)c(=O)[nH]c2=O)cc1,-11%[11.6 µM],-16%,9.5µM*,5%,?,?
CC[C@H](C)[C@H](NC(=O)[C@H](CCCN=C(N)N)NC(=O)[C@H](CCCN=C(N)N)NC(=O)[C@H](CC(C)C)NC(=O)[C@H](Cc1ccccc1)NC(=O)CNC(=O)CNC(=O)[C@@H](N)Cc1ccc(O)cc1)C(=O)O,·,-2%,·,·,·,·
CC(C)=CCCC1(C)C=Cc2c(O)c3c(c(CC=C(C)C)c2O1)OC12C(=CC4CC1C(C)(C)OC2(C/C=C(/C)C(=O)O)C4O)C3=O (centres undefined),·,2.8µM*,·,·,·,·
COc1ccc(OC)c(-n2c(O)c(/C=C3\C(C)=Nc4ccccc43)c(=O)[nH]c2=O)c1,-5%,-1%,?,-3%,-15,1%
CCOc1ccc2nc(N=Nc3c(O)[nH]c(=O)[nH]c3=O)sc2c1,2%,-21%,-25%,-12%,-86*,10%
Cn1ccnc1P(=S)(c1nccn1C)c1nccn1C,-14%,-17%,-3%,3%,·,2%
O=C(Nc1cccc(F)c1)N1CC2(CCNCC2)C1,·,40µM*,·,·,·,·
O=C1NC(=O)N(Cc2ccco2)C(=O)/C1=C/c1ccc(-c2cccc([N+](=O)[O-])c2)o1,22µM*,14µM*,0.42µM*,-3%[46.1 µM],-80*,?
CCOC(=O)[C@]12Cc3ccccc3[C@H]1N(CCC(=O)OC)C(=O)c1ccccc12,-4%,·,9.5µM*,·,1,·
Cc1cc(/C=C2/C(=O)NC(=O)N(c3ccc(Br)cc3)C2=O)c(C)n1C,-10%,23%,-6%,-3%,-15,2%
Cc1ccc(NS(=O)(=O)c2ccc(Cl)c(N=Nc3c(O)[nH]c(=O)[nH]c3=O)c2)cc1Cl,-11%[11.6 µM],?,?,-4%,?,45µM*
C[C@]12CCC3C(CC[C@]4(O)C[C@@H](O)CC[C@]34C=O)[C@@]1(O)CC[C@@H]2C1=CC(=O)OC1 (some centres undefined),·,2%,·,·,·,·
O=C1NC(=S)N(c2ccc(F)cc2)C(=O)/C1=C/c1ccccc1O,0%[57.1 µM],-30%,-29%,-18%,-1,17%
